# Laboratory results reported in PubChem BioAssay AID1159580 (chemical genetic matrix, 2015).
# Screen size: about 5,500 compounds; about 2,000 (36%) were called active. Another 18% or so got no clear call; they are omitted. Some of the results follow. A number with no mark means an inactive call. No stated cut-off is given here; in the data, active means normalized growth mostly below about 0.91 (no sharp cut-off); inconclusive means no clear call, values can overlap the other calls; inactive means mostly above about 0.92.
# Test: chemical genetic growth profiling, strain panel (AID 1159580);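 further: tested at 20 µM; growth read once vehicle control cultures reached saturation at 30 °C; 1 = growth at the plate median or of vehicle wells; lower values mean less growth of the strain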
# Settings: growth OD
compound,measurement,setting,value
COC(=O)Nc1nc2ccc(Sc3ccccc3)cc2[nH]1,normalized growth,"S. cerevisiae deletion strains, locus YJR075W, strain HOC1, hits give low values",0.982
same,normalized growth,"S. cerevisiae deletion strains, locus YKL009W, strain mrt4, hits give low values",0.951
same,normalized growth,"S. cerevisiae deletion strains, locus YKL068W, hits give low values",0.996
same,normalized growth,"S. cerevisiae deletion strains, locus YKL085W, strain MDH1 (second series), hits give low values",0.959
same,normalized growth,"S. cerevisiae deletion strains, locus YKL085W, strain MDH1, hits give low values",0.959
same,normalized growth,"S. cerevisiae deletion strains, locus YKL160W, strain elf1, hits give low values",0.997
same,normalized growth,"S. cerevisiae deletion strains, locus YKL190W, strain CNB1, hits give low values",0.996
same,normalized growth,"S. cerevisiae deletion strains, locus YKR001C, strain vps1, hits give low values",0.978
same,normalized growth,"S. cerevisiae deletion strains, locus YKR026C, strain gcn3, hits give low values",0.98
same,normalized growth,"S. cerevisiae deletion strains, locus YKR091W, strain srl3, hits give low values",1.01
same,normalized growth,"S. cerevisiae deletion strains, locus YLL001W, strain dnm1, hits give low values",1
same,normalized growth,"S. cerevisiae deletion strains, locus YLL026W, hits give low values",0.992
same,normalized growth,"S. cerevisiae deletion strains, locus YLL041C, strain sdh2, hits give low values",0.989
same,normalized growth,"S. cerevisiae deletion strains, locus YLR027C, strain aat2, hits give low values",0.995
same,normalized growth,"S. cerevisiae deletion strains, locus YLR039C, strain RIC1, hits give low values",0.95
same,normalized growth,"S. cerevisiae deletion strains, locus YLR058C, strain SHM2, hits give low values",0.996
same,normalized growth,"S. cerevisiae deletion strains, locus YLR102C, strain apc9, hits give low values",1
same,normalized growth,"S. cerevisiae deletion strains, locus YLR113W, strain HOG1, hits give low values",0.957
same,normalized growth,"S. cerevisiae deletion strains, locus YLR221C, strain rsa3, hits give low values",0.992
same,normalized growth,"S. cerevisiae deletion strains, locus YLR258W, strain gsy2, hits give low values",0.99
same,normalized growth,"S. cerevisiae deletion strains, locus YLR262C, strain YPT6 (second series), hits give low values",0.921
same,normalized growth,"S. cerevisiae deletion strains, locus YLR262C, strain YPT6, hits give low values",0.965
same,normalized growth,"S. cerevisiae deletion strains, locus YLR268W, strain sec22, hits give low values",1.01
same,normalized growth,"S. cerevisiae deletion strains, locus YLR320W, strain mms22, hits give low values",0.998
same,normalized growth,"S. cerevisiae deletion strains, locus YLR330W, strain CHS5, hits give low values",0.994
same,normalized growth,"S. cerevisiae deletion strains, locus YLR342W, strain FKS1 (second series), hits give low values",0.93
same,normalized growth,"S. cerevisiae deletion strains, locus YLR342W, strain FKS1, hits give low values",0.983
same,normalized growth,"S. cerevisiae deletion strains, locus YLR357W, strain rsc2, hits give low values",0.951
same,normalized growth,"S. cerevisiae deletion strains, locus YLR370C, strain arc18, hits give low values",1
same,normalized growth,"S. cerevisiae deletion strains, locus YLR371W, strain rom2, hits give low values",1.01
same,normalized growth,"S. cerevisiae deletion strains, locus YLR384C, strain iki3, hits give low values",0.996
same,normalized growth,"S. cerevisiae deletion strains, locus YLR418C, strain cdc73, hits give low values",0.918
same,normalized growth,"S. cerevisiae deletion strains, locus YML016C, strain PPZ1, hits give low values",0.989
same,normalized growth,"S. cerevisiae deletion strains, locus YML032C, strain rad52, hits give low values",1
same,normalized growth,"S. cerevisiae deletion strains, locus YML120C, strain ndi1, hits give low values",0.98
same,normalized growth,"S. cerevisiae deletion strains, locus YML124C, strain tub3, hits give low values",0.181 (active)
same,normalized growth,"S. cerevisiae deletion strains, locus YMR058W, strain fet3, hits give low values",0.994
same,normalized growth,"S. cerevisiae deletion strains, locus YMR078C, strain ctf18, hits give low values",1.01
same,normalized growth,"S. cerevisiae deletion strains, locus YMR125W, strain sto1, hits give low values",0.984
same,normalized growth,"S. cerevisiae deletion strains, locus YMR129W, hits give low values",1
same,normalized growth,"S. cerevisiae deletion strains, locus YMR205C, strain PFK2, hits give low values",0.988
same,normalized growth,"S. cerevisiae deletion strains, locus YMR223W, strain ubp8, hits give low values",0.968
same,normalized growth,"S. cerevisiae deletion strains, locus YMR231W, strain pep5, hits give low values",0.984
same,normalized growth,"S. cerevisiae deletion strains, locus YMR263W, strain SAP30, hits give low values",0.973
same,normalized growth,"S. cerevisiae deletion strains, locus YMR307W, strain GAS1, hits give low values",0.974
same,normalized growth,"S. cerevisiae deletion strains, locus YNL067W, strain RPL9B, hits give low values",0.996
same,normalized growth,"S. cerevisiae deletion strains, locus YNL071W, strain lat1, hits give low values",0.988
same,normalized growth,"S. cerevisiae deletion strains, locus YNL128W, strain TEP1, hits give low values",1.01
same,normalized growth,"S. cerevisiae deletion strains, locus YNL153C, strain GIM3, hits give low values",0.0686 (active)
same,normalized growth,"S. cerevisiae deletion strains, locus YNL183C, strain NPR1, hits give low values",0.893
same,normalized growth,"S. cerevisiae deletion strains, locus YNL209W, strain ssb2, hits give low values",1.01
same,normalized growth,"S. cerevisiae deletion strains, locus YNL233W, strain BNI4, hits give low values",0.977
same,normalized growth,"S. cerevisiae deletion strains, locus YNL248C, strain rpa49, hits give low values",0.999
same,normalized growth,"S. cerevisiae deletion strains, locus YNL250W, strain rad50, hits give low values",1
same,normalized growth,"S. cerevisiae deletion strains, locus YNL271C, strain bni1, hits give low values",1.01
same,normalized growth,"S. cerevisiae deletion strains, locus YNL298W, strain CLA4, hits give low values",0.99
same,normalized growth,"S. cerevisiae deletion strains, locus YNL307C, strain MCK1, hits give low values",0.993
same,normalized growth,"S. cerevisiae deletion strains, locus YNL322C, strain KRE1 (second series), hits give low values",0.988
same,normalized growth,"S. cerevisiae deletion strains, locus YNL322C, strain KRE1, hits give low values",1
same,normalized growth,"S. cerevisiae deletion strains, locus YNR049C, strain mso1, hits give low values",0.997
same,normalized growth,"S. cerevisiae deletion strains, locus YNR052C, strain pop2, hits give low values",1
same,normalized growth,"S. cerevisiae deletion strains, locus YOL006C, strain TOP1, hits give low values",0.981
same,normalized growth,"S. cerevisiae deletion strains, locus YOL012C, strain htz1",0.49
same,normalized growth,"S. cerevisiae deletion strains, locus YOL147C, strain pex11, hits give low values",0.996
same,normalized growth,"S. cerevisiae deletion strains, locus YOR001W, strain rrp6, hits give low values",0.985
same,normalized growth,"S. cerevisiae deletion strains, locus YOR061W, strain CKA2, hits give low values",0.994
same,normalized growth,"S. cerevisiae deletion strains, locus YOR069W, strain VPS5, hits give low values",1
same,normalized growth,"S. cerevisiae deletion strains, locus YOR070C, strain gyp1, hits give low values",0.99
same,normalized growth,"S. cerevisiae deletion strains, locus YOR080W, strain dia2, hits give low values",0.993
same,normalized growth,"S. cerevisiae deletion strains, locus YOR083W, strain WHI5, hits give low values",0.976
same,normalized growth,"S. cerevisiae deletion strains, locus YOR106W, strain vam3, hits give low values",0.972
same,normalized growth,"S. cerevisiae deletion strains, locus YOR136W, strain idh2, hits give low values",0.993
same,normalized growth,"S. cerevisiae deletion strains, locus YOR144C, strain elg1, hits give low values",1
same,normalized growth,"S. cerevisiae deletion strains, locus YOR184W, strain ser1, hits give low values",0.984
same,normalized growth,"S. cerevisiae deletion strains, locus YOR231W, strain MKK1, hits give low values",0.973
same,normalized growth,"S. cerevisiae deletion strains, locus YOR265W, strain rbl2, hits give low values",0.982
same,normalized growth,"S. cerevisiae deletion strains, locus YOR270C, strain vph1, hits give low values",0.991
same,normalized growth,"S. cerevisiae deletion strains, locus YOR290C, strain snf2, hits give low values",0.993
same,normalized growth,"S. cerevisiae deletion strains, locus YOR316C, strain cot1, hits give low values",0.998
same,normalized growth,"S. cerevisiae deletion strains, locus YPL051W, strain arl3, hits give low values",0.996
same,normalized growth,"S. cerevisiae deletion strains, locus YPL055C, strain LGE1, hits give low values",0.953
same,normalized growth,"S. cerevisiae deletion strains, locus YPL078C, strain atp4, hits give low values",0.994
same,normalized growth,"S. cerevisiae deletion strains, locus YPL106C, strain sse1, hits give low values",1.08
same,normalized growth,"S. cerevisiae deletion strains, locus YPL240C, strain hsp82, hits give low values",1
same,normalized growth,"S. cerevisiae deletion strains, locus YPL241C, strain CIN2, hits give low values",0.0715 (active)
same,normalized growth,"S. cerevisiae deletion strains, locus YPL256C, strain CLN2, hits give low values",0.959
same,normalized growth,"S. cerevisiae deletion strains, locus YPR119W, strain clb2, hits give low values",1
same,normalized growth,"S. cerevisiae deletion strains, locus YPR141C, strain kar3, hits give low values",1.02
same,normalized growth,"S. cerevisiae deletion strains, locus YPR163C, strain tif3, hits give low values",0.986
same,normalized growth,"S. cerevisiae deletion strains, locus YPR167C, strain met16, hits give low values",1
same,normalized growth,"S. cerevisiae deletion strains, strain wtn01, hits give low values",0.998
same,normalized growth,"S. cerevisiae strains, strain wild type, hits give low values",0.997
